# Reference: PubChem BioAssay (EPA / NIEHS)
# Where “and” joins values, the source holds several entries; their conditions need not be identical. Identical values can stand only once. Records with an inconclusive call do not appear. Some compounds were tested as several samples or in several runs, with calls that do not always agree. Calls of active or inactive are those of the source. Rule for the calls, unless noted: active = hit-call score of the fitted dose curve at least 0.9, where 1 is the maximum; inactive = score below 0.9.
# How the values were obtained:
# [1] = target: Retinoic acid receptor RXR-alpha (Homo sapiens) (UniProt P19793); test: ATG_RXRa_TRANS: Attagene TRANS-FACTORIAL HepG2 Assay for human Retinoid X Receptor alpha (RXRa) (AID 2283012; active = hit-call score of the fitted dose curve at least 0.9, where 1 is the maximum)
# Procedure, shortened: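 TRANS format reporting activity of exogenous RXRa-Gal4 chimera in transiently transfected HepG2, 24 h exposure. Reporter transcripts quantified by RT-PCR with capillary electrophoresis, with gain of signal scored relative to DMSO.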
# [2] = target: human Retinoid X Receptor beta (RXRb), RXRB (gene 6257) (UniProt P28702); test: ATG_RXRb_TRANS: Attagene TRANS-FACTORIAL HepG2 Assay for human Retinoid X Receptor beta (RXRb) (AID 2283013; active = hit-call score of the fitted dose curve at least 0.9, where 1 is the maximum)
# Procedure, shortened: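 Readout is reporter transcript induction after 24 h dosing. It is measured by RT-PCR of total RNA followed by fluorescent capillary electrophoresis. HepG2 liver cells carry transfected multiple reporter units driven by an exogenous RXRb-Gal4 fusion; activity is relative to DMSO.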
# [3] = target: human Thyroid Receptor alpha (THRa1), THRA (gene 7067) (UniProt P10827); test: ATG_THRa1_TRANS: Attagene TRANS-FACTORIAL HepG2 Assay for human Thyroid Receptor alpha (THRa1) (AID 2283014; active = hit-call score of the fitted dose curve at least 0.9, where 1 is the maximum)
# Procedure, shortened: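 HepG2 cells transiently transfected with chimeric NR-Gal4 and GAL4-UAS reporter units, dosed 24 h. Reporter mRNA quantified by RT-PCR, fluorescent labeling, HpaI digestion and capillary electrophoresis; gain-of-signal fit versus DMSO.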
# [4] = target: human Vitamin D Receptor (VDR), VDR (gene 7421) (UniProt P11473); test: ATG_VDR_TRANS: Attagene TRANS-FACTORIAL HepG2 Assay for human Vitamin D Receptor (VDR) (AID 2283022; active = hit-call score of the fitted dose curve at least 0.9, where 1 is the maximum)
# Procedure, shortened: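 HepG2 cells were transiently transfected with GAL4-UAS reporter units and a chimeric VDR-Gal4 construct, then dosed for 24 hours. Reporter mRNA was quantified by RT-PCR, fluorescent labeling, HpaI digestion and capillary electrophoresis; gain of signal analysed vs DMSO.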
# [5] = read-out: Interleukin-1 alpha (IL1a), IL1A (gene 3552); test: BSK_BE3C_IL1a: BioMAP Diversity Plus: BE3C Assay for Interleukin-1 alpha (IL1a) Biomarker Activity (AID 2283016); settings: primary human bronchial epithelial cells; actives raise or lower the signal
# Procedure, shortened: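 IL-1a measured by ELISA after 24 h treatment of human primary bronchial epithelial cells, with gain or loss of signal fitted versus DMSO. Parallel cultures stained with SRB gauge overt cytotoxicity.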
# [6] = read-out: Monocyte Chemoattractant Protein-1 (MCP1), CCL2 (gene 6347); test: BSK_3C_MCP1: BioMAP Diversity Plus: 3C Assay for Monocyte Chemoattractant Protein-1 (MCP1) Biomarker Activity (AID 2283017); settings: primary human endothelial cells (HUVEC); actives raise or lower the signal
# Procedure, shortened: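 Human umbilical vein endothelial cells (3C system) exposed to chemicals for 24 h; MCP-1 quantified by ELISA against the DMSO baseline with bidirectional fitting, and parallel SRB staining used to assess cytotoxicity.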
# [7] = read-out: Monocyte Chemoattractant Protein-1 (MCP1), CCL2 (gene 6347); test: BSK_4H_MCP1: BioMAP Diversity Plus: 4H Assay for Monocyte Chemoattractant Protein-1 (MCP1) Biomarker Activity (AID 2283018); settings: primary human endothelial cells (HUVEC); actives raise or lower the signal
# Procedure, shortened: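 ELISA of MCP-1 (CCL2) 24 h after chemical dosing of HUVEC in the BioMAP 4H system. Gain or loss versus DMSO fitted; parallel SRB staining (560 nm) tracked overt cytotoxicity.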
# [8] = read-out: Human Leukocyte Antigen - DR isotype (HLADR), HLA-DRA (gene 3122); test: BSK_3C_HLADR: BioMAP Diversity Plus: 3C Assay for Human Leukocyte Antigen - DR isotype (HLADR) Biomarker Activity (AID 2283019); settings: primary human endothelial cells (HUVEC); actives raise or lower the signal;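 for outcome: ELISA of cell-surface HLA-DR on HUVEC 24 h after dosing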
# Procedure, shortened: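 HUVEC monoculture, HLA-DR measured by ELISA 24 h after chemical dosing. Fitted bidirectionally against DMSO baseline; parallel SRB staining assessed cytotoxicity, with 3C proliferation read by SRB at 48 h.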
# [9] = read-out: Interleukin-8 (IL8), CXCL8 (gene 3576); test: BSK_3C_IL8: BioMAP Diversity Plus: 3C Assay for Interleukin-8 (IL8) Biomarker Activity (AID 2283020); settings: primary human endothelial cells (HUVEC); actives raise or lower the signal
# Procedure, shortened: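 IL-8 was measured by ELISA in HUVEC cultures 24 h after chemical dosing, with gain or loss of signal fitted relative to DMSO. Parallel SRB total-protein staining tracked overt cytotoxicity.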
# [10] = read-out: Monokine induced gamma interferon (MIG), CXCL9 (gene 4283); test: BSK_3C_MIG: BioMAP Diversity Plus: 3C Assay for Monokine induced gamma interferon (MIG) Biomarker Activity (AID 2283021); settings: primary human endothelial cells (HUVEC); actives raise or lower the signal;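 for AC50: MIG protein level measured by immunoassay in the treated endothelial cultures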
# Procedure, shortened: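 ELISA measurement of MIG in human umbilical vein endothelial cells 24 h after treatment. Cytotoxicity tracked by SRB staining in parallel cultures; gain or loss of signal fitted relative to DMSO.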
# [11] = BSK_3C_SRB: Viability Assessment in the BioMAP Diversity Plus: 3C Assay (AID 2283023); settings: primary human endothelial cells (HUVEC);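 note: fitted both ways against DMSO so a hit may be signal rise or drop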
# Procedure, shortened: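 Human umbilical vein endothelial cells in the 3C system, treated 24 h. Total protein measured by 0.1% sulforhodamine B staining after 10% TCA fixation, read at 560 nm; bidirectional fit versus DMSO.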
# [12] = BSK_3C_Vis: BioMAP Diversity Plus: 3C Assay for Morphology Visualization (AID 2283025); settings: primary human endothelial cells (HUVEC);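 note: fitted both ways so gain or loss versus DMSO counts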;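 for AC50: light microscopy image of cell morphology used as background control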
# Procedure, shortened: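 Light-microscopy visualization of HUVEC cultures at 24 h post-treatment, with DMSO as baseline for bidirectional fitting.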
# [13] = read-out: Pselectin, SELP (gene 6403); test: BSK_4H_Pselectin: BioMAP Diversity Plus: 4H Assay for Pselectin Biomarker Activity (AID 2283026); settings: primary human endothelial cells (HUVEC); actives raise or lower the signal
# Procedure, shortened: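 ELISA of surface P-selectin on HUVEC, 24 h after dosing, with parallel SRB staining (0.1% after 10% TCA fixation, 560 nm) for overt cytotoxicity. Activity fitted in both directions relative to DMSO.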
# [14] = BSK_4H_SRB: Viability Assessment in the BioMAP Diversity Plus: 4H Assay (AID 2283027); settings: primary human endothelial cells (HUVEC);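 note: cells exposed to compound for 24 h before staining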;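 for AC50: curves fitted both ways versus DMSO so AC50 may be loss or gain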
# Procedure, shortened: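 HUVEC, 24 h post-dose; 10% TCA fix, 0.1% SRB stain, A560 nm. Total protein = overt cytotoxicity, parallel to biomarker read. Bidirectional fit vs DMSO baseline.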
# [15] = BSK_BE3C_SRB: Viability Assessment in the BioMAP Diversity Plus: BE3C Assay (AID 2283028); settings: primary human bronchial epithelial cells;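 for AC50: fitted both ways so AC50 may mark signal gain or loss versus DMSO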
# Procedure, shortened: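 Human bronchial epithelial primary cells in confluent culture, 24 h after chemical dosing; total protein by 0.1% SRB staining after 10% TCA fixation, read at 560 nm. Bidirectional fitting versus DMSO baseline.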
# [16] = read-out: Thrombomodulin, THBD (gene 7056); test: BSK_3C_Thrombomodulin: BioMAP Diversity Plus: 3C Assay for Thrombomodulin Biomarker Activity (AID 2283029); settings: primary human endothelial cells (HUVEC); actives raise or lower the signal
# Procedure, shortened: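 ELISA measurement of thrombomodulin on HUVEC surface 24 h after chemical dosing; activity fitted in both directions relative to DMSO vehicle.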
# [17] = read-out: Urokinase-type plasminogen activator receptor (uPAR), PLAUR (gene 5329); test: BSK_4H_uPAR: BioMAP Diversity Plus: 4H Assay for Urokinase-type plasminogen activator receptor (uPAR) Biomarker Activity (AID 2283030); settings: primary human endothelial cells (HUVEC); actives raise or lower the signal
# Procedure, shortened: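 Human umbilical vein endothelial cells in the 4H system, 24 h after chemical dosing. Cell-surface uPAR measured by ELISA, fitted in both directions versus DMSO; cytotoxicity checked by SRB total protein in parallel cultures.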
# [18] = read-out: Vascular endothelial growth factor receptor 2 (Homo sapiens) (UniProt P35968); test: BSK_4H_VEGFRII: BioMAP Diversity Plus: 4H Assay for Vascular endothelial growth factor receptor 2 (VEGFR2) Biomarker Activity (AID 2283031); settings: primary human endothelial cells (HUVEC); actives raise or lower the signal
# Procedure, shortened: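 Primary human umbilical vein endothelial cells (4H system), 24 h exposure; cell-surface VEGFR2 measured by ELISA. Bidirectional fitting versus DMSO; cytotoxicity checked in parallel by SRB total-protein staining.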
# [19] = read-out: Matrix Metallopeptidase 1 (MMP1), MMP1 (gene 4312); test: BSK_BE3C_MMP1: BioMAP Diversity Plus: BE3C Assay for Matrix Metallopeptidase 1 (MMP1) Biomarker Activity (AID 2283024); settings: primary human bronchial epithelial cells; actives raise or lower the signal
# Procedure, shortened: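 ELISA measurement of MMP-1 after 24 h compound exposure of primary human bronchial epithelial cells. Changes in either direction fitted relative to DMSO; parallel SRB staining checked overt cytotoxicity.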
# Sequence of human Vitamin D Receptor (VDR), VDR (gene 7421) (P11473 whole entry, looked up, the tested form may be a part): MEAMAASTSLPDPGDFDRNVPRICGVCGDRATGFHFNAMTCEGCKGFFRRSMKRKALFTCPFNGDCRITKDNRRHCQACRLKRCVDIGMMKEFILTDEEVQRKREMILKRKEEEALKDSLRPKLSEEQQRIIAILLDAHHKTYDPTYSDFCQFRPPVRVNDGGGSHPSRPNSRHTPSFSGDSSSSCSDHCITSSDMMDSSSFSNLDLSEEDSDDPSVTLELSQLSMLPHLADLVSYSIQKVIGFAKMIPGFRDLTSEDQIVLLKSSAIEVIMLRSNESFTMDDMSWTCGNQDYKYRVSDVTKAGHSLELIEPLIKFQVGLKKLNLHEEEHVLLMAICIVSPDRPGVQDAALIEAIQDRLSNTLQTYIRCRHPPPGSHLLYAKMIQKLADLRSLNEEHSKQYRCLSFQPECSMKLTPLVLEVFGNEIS
# Sequence of human Retinoid X Receptor beta (RXRb), RXRB (gene 6257) (P28702 whole entry, looked up, the tested form may be a part): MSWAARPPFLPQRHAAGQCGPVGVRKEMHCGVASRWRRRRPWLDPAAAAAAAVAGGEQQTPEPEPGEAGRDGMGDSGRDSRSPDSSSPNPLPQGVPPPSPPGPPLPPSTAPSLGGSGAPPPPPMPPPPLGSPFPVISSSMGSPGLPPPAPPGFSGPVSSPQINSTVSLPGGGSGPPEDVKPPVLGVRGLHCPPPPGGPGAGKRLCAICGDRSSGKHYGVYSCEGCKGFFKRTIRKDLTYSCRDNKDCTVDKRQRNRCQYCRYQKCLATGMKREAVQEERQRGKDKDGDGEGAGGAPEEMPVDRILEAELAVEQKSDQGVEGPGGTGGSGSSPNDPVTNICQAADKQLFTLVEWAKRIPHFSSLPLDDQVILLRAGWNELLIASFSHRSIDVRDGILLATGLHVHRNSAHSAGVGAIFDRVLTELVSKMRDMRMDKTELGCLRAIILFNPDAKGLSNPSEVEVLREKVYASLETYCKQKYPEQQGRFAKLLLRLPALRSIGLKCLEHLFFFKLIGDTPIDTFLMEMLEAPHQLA
# Sequence of human Thyroid Receptor alpha (THRa1), THRA (gene 7067) (P10827 whole entry, looked up, the tested form may be a part): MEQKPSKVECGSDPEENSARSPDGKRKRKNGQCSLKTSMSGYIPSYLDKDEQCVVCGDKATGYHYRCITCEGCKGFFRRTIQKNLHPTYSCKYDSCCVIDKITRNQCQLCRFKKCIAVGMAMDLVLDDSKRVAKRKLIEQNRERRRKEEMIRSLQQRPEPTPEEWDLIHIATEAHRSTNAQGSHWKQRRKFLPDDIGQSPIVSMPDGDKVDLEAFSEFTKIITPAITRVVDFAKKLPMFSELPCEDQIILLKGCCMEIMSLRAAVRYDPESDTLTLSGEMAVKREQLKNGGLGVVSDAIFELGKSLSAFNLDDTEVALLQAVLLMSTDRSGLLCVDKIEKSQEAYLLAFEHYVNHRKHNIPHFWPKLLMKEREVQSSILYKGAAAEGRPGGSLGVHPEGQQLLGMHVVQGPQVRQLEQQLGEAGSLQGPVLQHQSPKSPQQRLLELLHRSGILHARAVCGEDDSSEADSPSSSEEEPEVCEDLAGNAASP
# Sequence of Retinoic acid receptor RXR-alpha (Homo sapiens) (P19793 whole entry, looked up, the tested form may be a part): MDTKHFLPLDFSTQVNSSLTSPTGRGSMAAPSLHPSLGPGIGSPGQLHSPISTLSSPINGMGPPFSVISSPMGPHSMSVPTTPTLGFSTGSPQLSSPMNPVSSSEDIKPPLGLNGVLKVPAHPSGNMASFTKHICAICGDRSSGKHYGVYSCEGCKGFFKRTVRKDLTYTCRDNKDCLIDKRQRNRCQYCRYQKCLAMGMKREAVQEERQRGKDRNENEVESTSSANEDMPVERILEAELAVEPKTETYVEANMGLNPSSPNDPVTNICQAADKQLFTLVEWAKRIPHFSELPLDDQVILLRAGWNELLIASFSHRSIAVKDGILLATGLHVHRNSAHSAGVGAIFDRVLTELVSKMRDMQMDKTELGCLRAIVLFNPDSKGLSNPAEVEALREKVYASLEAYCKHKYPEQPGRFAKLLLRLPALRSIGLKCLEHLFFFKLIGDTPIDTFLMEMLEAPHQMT
smiles,measurement,setting,value
CC(C)C=O,outcome,[1],inactive
same,AC50,[2],100 µM (active)
COc1cc([N+](=O)[O-])ccc1N,outcome,[1],inactive
same,outcome,[2],inactive
same,outcome,[3],inactive
same,outcome,[4],inactive
C/C=C/C(=O)C1=C(C)CCCC1(C)C,outcome,[1],inactive
same,outcome,[2],inactive
same,outcome,[3],inactive
CCOC(=O)CN[C@@H](C(=O)N1CC[C@H]1C(=O)NCc1ccc(/C(N)=N/O)cc1)C1CCCCC1,outcome,[1],inactive
same,AC50,[2],1.42 µM (active)
same,outcome,[3],inactive
same,outcome,[5],inactive
same,outcome,[6],inactive
same,outcome,[7],inactive
same,outcome,[8],inactive
same,outcome,[9],inactive
same,outcome,[10],inactive
same,outcome,[4],inactive
same,outcome,[11],inactive
same,outcome,[12],inactive
same,outcome,[13],inactive
same,outcome,[14],inactive
same,outcome,[15],inactive
same,outcome,[16],inactive
same,outcome,[17],inactive
same,outcome,[18],inactive
O=C(Nc1cccc([N+](=O)[O-])c1)c1cc2ccccc2cc1O,outcome,[1],inactive
same,outcome,[2],inactive
same,AC50,[3],17.5 µM (active)
same,outcome,[4],inactive
CC(C)(c1ccc(Oc2ccc(N)cc2)cc1)c1ccc(Oc2ccc(N)cc2)cc1,outcome,[1],inactive
same,outcome,[2],inactive
O=C1OC(=O)C(F)(F)C1(F)F,outcome,[1],inactive
CCCCCCCCCCCC(=O)NCCCN(C)C,outcome,[1],inactive
Cc1cccc2c1ccc1ccccc12,outcome,[1],inactive
same,AC50,[2],22.6 µM (active)
same,outcome,[3],inactive
same,outcome,[6],inactive
same,outcome,[7],inactive
same,AC50,[8],20 µM (active)
same,outcome,[9],inactive
same,outcome,[10],inactive
same,outcome,[4],inactive
same,outcome,[11],inactive
same,outcome,[12],inactive
same,outcome,[13],inactive
same,outcome,[14],inactive
same,outcome,[15],inactive
same,outcome,[16],inactive
same,outcome,[17],inactive
same,outcome,[18],inactive
O=C(F)C(F)(F)C(F)(F)C(F)(F)C(F)F,outcome,[1],inactive
same,outcome,[2],inactive
CCCCCc1ccc(O)cc1,outcome,[1],inactive
same,AC50,[2],33.4 µM (active)
same,outcome,[3],inactive
same,AC50,[6],20 µM (active)
same,AC50,[7],9.34 µM (active)
same,AC50,[8],11.6 µM (active)
same,AC50,[9],11.3 µM (active)
same,AC50,[10],34.6 µM (active)
same,AC50,[11],14.5 µM (active)
same,AC50,[19],30.2 µM (active)
same,AC50,[12],12.1 µM (active)
same,AC50,[13],13.3 µM (active)
same,AC50,[14],15.8 µM (active)
same,AC50,[15],26 µM (active)
same,AC50,[16],11.7 µM (active)
same,AC50,[17],20 µM (active)
same,outcome,[18],inactive
C[C@]12CC[C@@H]3c4ccc(O)cc4CC[C@H]3[C@@H]1CC[C@@H]2OC(=O)CCC1CCCC1,outcome,[1],inactive
same,AC50,[2],169 µM (active)
CC(C)(C)c1ccc(O)c(O)c1,outcome,[1],inactive
same,AC50,[2],38.8 µM (active) and 44.5 µM (active) and 27.8 µM (active)
same,outcome,[2],inactive
same,AC50,[3],34.1 µM (active)
same,outcome,[3],inactive
same,AC50,[5],20 µM (active)
same,outcome,[6],inactive
same,AC50,[7],5.58 µM (active)
same,AC50,[8],5.3 µM (active)
same,outcome,[9],inactive
same,outcome,[10],inactive
same,outcome,[4],inactive
same,AC50,[11],5.42 µM (active)
same,outcome,[19],inactive
same,AC50,[12],8.8 µM (active)
same,AC50,[13],20 µM (active)
same,AC50,[14],5.52 µM (active)
same,outcome,[15],inactive
same,outcome,[16],inactive
same,outcome,[17],inactive
same,outcome,[18],inactive
